# According to the supplement of paper PMC8728848:
# Shown is part of a subset that was picked to be rich in the strongest signals.
# Assays:
# Experiment in all cases: glycan array binding signal (z-score within array); higher = stronger binding
# Conditions in all cases: glycan notation: IUPAC condensed, linker removed
# [1] = target: Fuc(a1-2)Gal(b1-3)GalNAc(b1-3)Gal
# How it was run: (§1)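 Glycan array data were curated from 3228 arrays in the Consortium for Functional Glycomics database and kept only where the protein sequence was available. Glycan names were converted to IUPAC-condensed notation, and columns mapping to the same glycan were averaged. The binding signal is a within-array Z-score, averaged across arrays of the same protein sequence at different concentrations or buffers and across linkers. Negative Z-scores can be read as non-binding.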
# [2] = target: Fuc(a1-2)Gal(b1-3)GlcNAc(b1-3)Gal(b1-4)Glc
# How it was run: as §1
# [3] = target: Fuc(a1-2)Gal(b1-4)[Fuc(a1-3)]GlcNAc(b1-3)[Neu5Ac(a2-6)Gal(b1-4)GlcNAc(b1-6)]Gal(b1-4)Glc
# How it was run: as §1
# [4] = target: Fuc(a1-2)[Gal(a1-3)]Gal(b1-4)GlcNAc(b1-2)Man
# How it was run: as §1
# [5] = target: Fuc(a1-2)[GalNAc(a1-3)]Gal(b1-3)GalNAc(b1-3)Gal(a1-4)Gal(b1-4)Glc
# How it was run: as §1
# [6] = target: Fuc(a1-2)[GalNAc(a1-3)]Gal(b1-3)GlcNAc(b1-2)Man(a1-3)[Fuc(a1-2)[GalNAc(a1-3)]Gal(b1-3)GlcNAc(b1-2)Man(a1-6)]Man(b1-4)GlcNAc(b1-4)GlcNAc
# How it was run: as §1
# [7] = target: Fuc(a1-3)[Gal(b1-4)]GlcNAc(b1-2)Man(a1-3)[Fuc(a1-3)[Gal(b1-4)]GlcNAc(b1-2)Man(a1-6)]Man(b1-4)GlcNAc(b1-4)GlcNAc
# How it was run: as §1
# [8] = target: Gal(a1-3)Gal(b1-3)GlcNAc(b1-3)GalNAc
# How it was run: as §1
# [9] = target: Gal(a1-3)Gal(b1-3)[Fuc(a1-4)]GlcNAc(b1-2)Man(a1-3)[Gal(a1-3)Gal(b1-3)[Fuc(a1-4)]GlcNAc(b1-2)Man(a1-6)]Man(b1-4)GlcNAc(b1-4)GlcNAc
# How it was run: as §1
# Gal(a1-3)GalNAc = target: Gal(a1-3)GalNAc
# How it was run: as §1
# Gal(a1-4)Gal(b1-4)GlcNAc = target: Gal(a1-4)Gal(b1-4)GlcNAc
# How it was run: as §1
# [10] = target: Gal(a1-4)Gal(b1-4)GlcNAc(b1-2)Man(a1-3)[Gal(a1-4)Gal(b1-4)GlcNAc(b1-2)Man(a1-6)]Man(b1-4)GlcNAc(b1-4)GlcNAc
# How it was run: as §1
# [11] = target: Gal(a1-4)Gal(b1-4)GlcNAc(b1-3)Gal(b1-4)Glc
# How it was run: as §1
# Gal(b1-2)Gal = target: Gal(b1-2)Gal
# How it was run: as §1
# [12] = target: Gal(b1-3)GlcNAc(b1-3)Gal(b1-4)Glc
# How it was run: as §1
# [13] = target: Gal(b1-3)[Fuc(a1-4)]GlcNAc(b1-2)Man(a1-3)[Gal(b1-3)[Fuc(a1-4)]GlcNAc(b1-2)Man(a1-6)]Man(b1-4)GlcNAc(b1-4)[Fuc(a1-6)]GlcNAc
# How it was run: as §1
# Gal(b1-4)Glc = target: Gal(b1-4)Glc
# How it was run: as §1
# [14] = target: Gal(b1-4)GlcNAc(b1-2)[Gal(b1-4)GlcNAc(b1-4)]Man(a1-3)[Gal(b1-4)GlcNAc(b1-2)Man(a1-6)]Man(b1-4)GlcNAc(b1-4)GlcNAc
# How it was run: as §1
# [15] = target: Gal(b1-4)GlcNAc(b1-3)Gal(b1-4)Glc
# How it was run: as §1
# [16] = target: Gal(b1-4)GlcNAc(b1-3)Gal(b1-4)GlcNAc(b1-3)Gal(b1-4)GlcNAc(b1-2)Man(a1-3)[Gal(b1-4)GlcNAc(b1-3)Gal(b1-4)GlcNAc(b1-3)Gal(b1-4)GlcNAc(b1-2)Man(a1-6)]Man(b1-4)GlcNAc(b1-4)[Fuc(a1-6)]GlcNAc
# How it was run: as §1
# [17] = target: Gal(b1-4)GlcNAc(b1-3)GalNAc
# How it was run: as §1
# [18] = target: Gal(b1-4)GlcNAc(b1-6)Gal(b1-4)GlcNAc
# How it was run: as §1
# Gal(b1-6)Gal = target: Gal(b1-6)Gal
# How it was run: as §1
# Gal4S(b1-4)GlcNAc = target: Gal4S(b1-4)GlcNAc
# How it was run: as §1
# GalNAc(b1-3)GalNAc = target: GalNAc(b1-3)GalNAc
# How it was run: as §1
# GlcA(b1-3)GlcNAc = target: GlcA(b1-3)GlcNAc
# How it was run: as §1
# [19] = target: GlcNAc(a1-4)Gal(b1-4)GlcNAc(b1-3)Gal(b1-4)[Fuc(a1-3)]GlcNAc(b1-3)Gal(b1-4)[Fuc(a1-3)]GlcNAc
# How it was run: as §1
# [20] = target: GlcNAc(b1-3)Gal(b1-4)GlcNAc(b1-3)Gal(b1-4)GlcNAc(b1-2)Man(a1-3)[GlcNAc(b1-3)Gal(b1-4)GlcNAc(b1-3)Gal(b1-4)GlcNAc(b1-2)Man(a1-6)]Man(b1-4)GlcNAc(b1-4)GlcNAc
# How it was run: as §1
# [21] = target: GlcNAc(b1-3)Gal(b1-4)GlcNAc(b1-3)Gal(b1-4)GlcNAc(b1-3)Gal(b1-4)GlcNAc(b1-3)Gal(b1-4)GlcNAc(b1-2)[GlcNAc(b1-3)Gal(b1-4)GlcNAc(b1-3)Gal(b1-4)GlcNAc(b1-3)Gal(b1-4)GlcNAc(b1-3)Gal(b1-4)GlcNAc(b1-6)]Man(a1-6)[GlcNAc(b1-3)Gal(b1-4)GlcNAc(b1-3)Gal(b1-4)GlcNAc(b1-3)Gal(b1-4)GlcNAc(b1-3)Gal(b1-4)GlcNAc(b1-2)Man(a1-3)]Man(b1-4)GlcNAc(b1-4)[Fuc(a1-6)]GlcNAc
# How it was run: as §1
# [22] = target: GlcNAc(b1-3)[GlcNAc(b1-6)]Gal(b1-4)GlcNAc
# How it was run: as §1
# [23] = target: GlcNAc(b1-4)GlcNAc(b1-4)GlcNAc
# How it was run: as §1
# [24] = target: GlcNAc(b1-6)Gal(b1-4)GlcNAc
# How it was run: as §1
# Kdn(a2-3)Gal(b1-4)Glc = target: Kdn(a2-3)Gal(b1-4)Glc
# How it was run: as §1
# [25] = target: Man(a1-2)Man(a1-3)[Man(a1-2)Man(a1-6)]Man
# How it was run: as §1
# MurNAc(b1-4)GlcNAc = target: MurNAc(b1-4)GlcNAc
# How it was run: as §1
# Neu5Ac(a2-3)Gal = target: Neu5Ac(a2-3)Gal
# How it was run: as §1
# [26] = target: Neu5Ac(a2-3)Gal(b1-3)GlcNAc(b1-4)Gal(b1-4)Glc
# How it was run: as §1
# [27] = target: Neu5Ac(a2-3)Gal(b1-3)[Fuc(a1-4)]GlcNAc(b1-3)Gal(b1-4)[Fuc(a1-3)]GlcNAc
# How it was run: as §1
# [28] = target: Neu5Ac(a2-3)Gal(b1-3)[Neu5Ac(a2-6)]GlcNAc(b1-3)[Fuc(a1-3)[Gal(b1-4)]GlcNAc(b1-6)]Gal(b1-4)Glc
# How it was run: as §1
# [29] = target: Neu5Ac(a2-3)Gal(b1-3)]Neu5Ac(a2-3)Gal(b1-4)]GlcNAc
# How it was run: as §1
# [30] = target: Neu5Ac(a2-3)Gal(b1-4)GlcNAc(b1-3)Gal(b1-4)GlcNAc(b1-6)[Gal(b1-3)]GalNAc
# How it was run: as §1
# [31] = target: Neu5Ac(a2-3)Gal(b1-4)[Fuc(a1-3)]GlcNAc(b1-2)Man
# How it was run: as §1
# [32] = target: Neu5Ac(a2-3)Gal(b1-4)[Fuc(a1-3)]GlcNAc(b1-3)Gal(b1-4)[Fuc(a1-3)]GlcNAc(b1-3)Gal(b1-4)[Fuc(a1-3)]GlcNAc
# How it was run: as §1
# [33] = target: Neu5Ac(a2-3)Gal(b1-4)[Fuc(a1-3)]GlcNAc(b1-6)[Neu5Ac(a2-3)Gal(b1-3)]GalNAc
# How it was run: as §1
# [34] = target: Neu5Ac(a2-6)Gal(b1-4)GlcNAc(b1-2)Man
# How it was run: as §1
# [35] = target: Neu5Ac(a2-6)Gal(b1-4)GlcNAc(b1-3)Gal(b1-4)GlcNAc
# How it was run: as §1
# [36] = target: Neu5Ac(a2-6)Gal(b1-4)GlcNAc(b1-3)Gal(b1-4)GlcNAc(b1-3)[Neu5Ac(a2-6)Gal(b1-4)GlcNAc(b1-3)Gal(b1-4)GlcNAc(b1-6)]GalNAc
# How it was run: as §1
# [37] = target: Neu5Ac(a2-6)Gal(b1-4)GlcNAc(b1-3)Gal(b1-4)GlcNAc(b1-6)[Gal(b1-3)]GalNAc
# How it was run: as §1
# [38] = target: Neu5Ac9Ac(a2-6)Gal(b1-4)GlcNAc
# How it was run: as §1
# [39] = target: Neu5Gc(a2-8)Neu5Gc(a2-3)Gal(b1-4)GlcNAc(b1-3)Gal(b1-4)GlcNAc
# How it was run: as §1
binder,measurement,setting,value
F17-L (Escherichia coli) (protein) GPDDYVPSQIAVNTSTLPGVVIGPADAHTYPRVIGELAGTSNQYVFNGGAIALMRGKFTPALPKIGSITYTFHQGNSRDSSDFDIYDIGVSGLGIIIGMAGYWPATPLVPINSSGIYIDPVGANTNPNTYNGATASFGARLFVAFVATGRLPNGYITIPTRQLGTILLEAKRTSLNNKGLTAPVMLNGGRIQVQSQTHHHHHH,glycan array binding signal (z-score),[1],-0.136
same,glycan array binding signal (z-score),[2],1.54
same,glycan array binding signal (z-score),[3],-0.136
same,glycan array binding signal (z-score),[4],0.196
same,glycan array binding signal (z-score),[5],0.104
same,glycan array binding signal (z-score),[6],-0.078
same,glycan array binding signal (z-score),[7],-0.072
same,glycan array binding signal (z-score),[8],-0.023
same,glycan array binding signal (z-score),[9],0.699
same,glycan array binding signal (z-score),Gal(a1-3)GalNAc,-0.118
same,glycan array binding signal (z-score),Gal(a1-4)Gal(b1-4)GlcNAc,1.8
same,glycan array binding signal (z-score),[10],22.9
same,glycan array binding signal (z-score),[11],2.92
same,glycan array binding signal (z-score),Gal(b1-2)Gal,-0.01
same,glycan array binding signal (z-score),[12],1.3
same,glycan array binding signal (z-score),[13],0.915
same,glycan array binding signal (z-score),Gal(b1-4)Glc,-0.096
same,glycan array binding signal (z-score),[14],-0.169
same,glycan array binding signal (z-score),[15],1.67
same,glycan array binding signal (z-score),[16],0.05
same,glycan array binding signal (z-score),[17],-0.12
same,glycan array binding signal (z-score),[18],-0.156
same,glycan array binding signal (z-score),Gal(b1-6)Gal,-0.146
same,glycan array binding signal (z-score),Gal4S(b1-4)GlcNAc,-0.113
same,glycan array binding signal (z-score),GalNAc(b1-3)GalNAc,-0.19
same,glycan array binding signal (z-score),GlcA(b1-3)GlcNAc,1
same,glycan array binding signal (z-score),[19],-0.101
same,glycan array binding signal (z-score),[20],0.024
same,glycan array binding signal (z-score),[21],0.006
same,glycan array binding signal (z-score),[22],-0.228
same,glycan array binding signal (z-score),[23],-0.131
same,glycan array binding signal (z-score),[24],0.019
same,glycan array binding signal (z-score),Kdn(a2-3)Gal(b1-4)Glc,-0.136
same,glycan array binding signal (z-score),[25],-0.153
same,glycan array binding signal (z-score),MurNAc(b1-4)GlcNAc,4.16
same,glycan array binding signal (z-score),Neu5Ac(a2-3)Gal,-0.099
same,glycan array binding signal (z-score),[26],-0.075
same,glycan array binding signal (z-score),[27],0.865
same,glycan array binding signal (z-score),[28],-0.114
same,glycan array binding signal (z-score),[29],0.01
same,glycan array binding signal (z-score),[30],-0.139
same,glycan array binding signal (z-score),[31],-0.12
same,glycan array binding signal (z-score),[32],-0.119
same,glycan array binding signal (z-score),[33],-0.152
same,glycan array binding signal (z-score),[34],-0.134
same,glycan array binding signal (z-score),[35],-0.069
same,glycan array binding signal (z-score),[36],-0.014
same,glycan array binding signal (z-score),[37],-0.112
same,glycan array binding signal (z-score),[38],-0.133
same,glycan array binding signal (z-score),[39],-0.129
